Laboratory results as given in PubChem BioAssay.
The source made the active and inactive calls.

Experiments:
Albumin (Bos taurus) = Albumin (Bos taurus) (UniProt P02769); test: bovine serum albumin binders on microarray, profiling panel, artefact control for SMM control protein annotation, biochemical, small-molecule microarray, Alexa647 label, 635/667 nm fluorescence (AID 1118); conditions: BSA-A647 binding, fluorescence 635 nm, higher = more signal;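 note: score merges 667 nm emission intensity and signal-to-noise per printed compound spot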
Sequence of Albumin (Bos taurus) (P02769 whole entry, looked up): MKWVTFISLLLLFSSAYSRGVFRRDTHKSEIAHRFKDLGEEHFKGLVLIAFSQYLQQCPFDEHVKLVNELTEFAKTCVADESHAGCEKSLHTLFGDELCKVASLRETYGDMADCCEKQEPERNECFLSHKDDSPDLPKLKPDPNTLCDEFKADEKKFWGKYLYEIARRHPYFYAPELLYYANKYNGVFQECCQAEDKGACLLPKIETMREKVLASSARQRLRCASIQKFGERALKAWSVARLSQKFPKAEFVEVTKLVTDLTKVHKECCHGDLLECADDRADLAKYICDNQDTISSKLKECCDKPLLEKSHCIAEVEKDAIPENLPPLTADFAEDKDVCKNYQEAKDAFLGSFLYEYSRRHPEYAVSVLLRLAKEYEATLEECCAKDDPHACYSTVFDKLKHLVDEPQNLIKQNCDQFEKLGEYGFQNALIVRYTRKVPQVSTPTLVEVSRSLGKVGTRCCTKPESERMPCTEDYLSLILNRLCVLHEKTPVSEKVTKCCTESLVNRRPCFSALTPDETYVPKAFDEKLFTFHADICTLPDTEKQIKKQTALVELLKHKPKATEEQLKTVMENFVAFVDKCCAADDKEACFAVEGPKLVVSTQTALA

[1] = small-molecule microarray binders of probe aXIP, primary screen, biochemical, NeuroSMM set, 635/667 nm fluorescence (AID 1119); conditions: higher = more signal, called active from +8 up or from −8 down;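 note: probe is the protein aXip251-270 applied at 1 µg/mL to compound-printed slides; binding of probe to printed compounds measured as 667 nm fluorescence plus signal to noise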
[2] = small-molecule binders of probe aNOTCH3, primary screen, biochemical, small-molecule microarray, 635/667 nm fluorescence (AID 1120); conditions: higher = more signal;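 note: probe is a biotin-tagged antibody raised against NOTCH3 rather than NOTCH3 protein; score merges spot fluorescence near 667 nm with spot signal to noise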
[3] = small-molecule binders of probe aNOTCH2, primary screen, biochemical, small-molecule microarray, 635/667 nm fluorescence (AID 1121); conditions: higher = more signal;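 note: score merges feature fluorescence read at 667 nm with its signal to noise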
[4] = target: Carbonic anhydrase 2 (Homo sapiens) (UniProt P00918); test: CAII small-molecule binders, profiling panel, biochemical, small-molecule microarray, Alexa647-labelled CAII (AID 1122); conditions: CAII-A647 binding fluorescence, higher = more signal
[5] = COS7 lysate on small-molecule microarray, probe aHis, 635 nm (AID 1123); conditions: COS7 cell lysate, fluorescence, higher = more signal;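 note: z-score combines 667nm fluorescence intensity with signal-to-noise per printed compound spot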
[6] = compound binding in COS7 lysate, probe aLAP1, primary screen, cell lysate, small-molecule microarray (AID 1124); conditions: probe aLAP1, fluorescence, higher = more signal;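 note: lysate comes from COS7 cells expressing LAP1 and is applied at 0.3 µg/mL; score merges spot fluorescence near 667 nm with signal-to-noise over triplicate slides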
Sam68 (KHDRBS1) = test: Sam68 small-molecule binders, primary screen, biochemical, small-molecule microarray, 635 nm fluorescence (AID 1125); conditions: small-molecule microarray binding, higher = more signal;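 note: score merges 667 nm channel intensity with signal to noise over triplicate slides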
[7] = system: Chordin-like protein 2 (CHRDL2); test: CHRDL2 small-molecule binders, primary screen, biochemical, small-molecule microarray, 635 nm fluorescence (AID 1126); conditions: small-molecule microarray binding, fluorescence 635 nm; higher = more signal;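 note: printed compound slides probed with Chrdl2 protein at 4 µg/mL for 1 h at 4 C; score merges 667 nm emission intensity with signal to noise over three replicate slides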
[8] = target: Concanavalin-A (Canavalia ensiformis) (UniProt P02866); test: ConA small-molecule binders, primary screen, artefact control for SMM control protein annotation, biochemical, small-molecule microarray, Alexa647 label, 635 nm (AID 1127); conditions: ConA-A647 binding fluorescence, higher = more signal;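 note: z combines 667 nm emission intensity with signal-to-noise across three replicate slides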
Sequence of Concanavalin-A (Canavalia ensiformis) (P02866 whole entry, looked up): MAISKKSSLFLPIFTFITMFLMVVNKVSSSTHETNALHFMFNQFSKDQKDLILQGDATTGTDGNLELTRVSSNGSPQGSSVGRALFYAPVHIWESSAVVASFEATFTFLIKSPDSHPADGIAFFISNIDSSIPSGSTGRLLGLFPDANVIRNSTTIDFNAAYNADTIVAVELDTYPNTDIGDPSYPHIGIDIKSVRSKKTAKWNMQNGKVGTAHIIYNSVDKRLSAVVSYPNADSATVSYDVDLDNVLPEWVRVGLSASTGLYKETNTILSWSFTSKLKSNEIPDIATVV

| Structure (SMILES) | composite z-score (Albumin (Bos taurus)) | composite Z-score [1] | composite z-score [2] | composite z-score [3] | composite z-score [4] | composite z-score [5] | composite z-score [6] | composite z-score (Sam68 (KHDRBS1)) | composite z-score [7] | composite z-score [8] |
| --- | --- | --- | --- | --- | --- | --- | --- | --- | --- | --- |
| CCOC(=O)C[C@H]1[C@H](OC(=O)c2ccccc2-c2ccccc2)[C@@H](NC(=O)C2CCCCC2)c2cc(OCCCO)ccc2N1C(=O)c1ccccc1 | 0.576 | 0.909 (inactive) | -0.0647 | -0.0784 | 0.393 | 0.68 | -0.175 | 0.692 | 0.173 | 0.404 |
| CO[C@@H]1COC(=O)CC=C[C@H](C)COC(=O)[C@H](Cc2ccccc2)NC(=O)CC=C[C@H]1C | -2.04 | 0.772 (inactive) | -0.162 | -0.167 | -0.155 | -0.596 | 0.0055 | 0.294 | 1.53 | -0.651 |
| Cc1ccc(S[C@]2(C(=O)O)CC(=O)N(Cc3cc(C(F)(F)F)cc(C(F)(F)F)c3)[C@@H]2c2ccc(CO)cc2I)cc1 | 0.372 | 1.54 (inactive) | -0.243 | -0.154 | 0.0858 | 0.0199 | -0.439 | 0.456 | -1.02 | 0.226 |
| C=CC[C@@]1(C(=O)NCC(O)CO)N=C(c2ccc(OCCCO)cc2)O[C@@H]1c1ccccc1CN=[N+]=[N-] (stereo not given in full) | 0.988 | 0.536 (inactive) | -0.105 | -0.0759 | 0.809 | 2.98 | 0.411 | 1.04 | -0.834 | -0.304 |
| C=C[C@H](OC)[C@@H](OC(=O)Nc1ccc(SC)cc1)c1ccc(OC)c(O)c1 | -1.37 | 0.157 (inactive) | -0.403 | -0.183 | 0.1 | 0.677 | -0.245 | 0.347 | -0.998 | -0.473 |
| CC(C)C[C@@H]1NC(=O)[C@H](CC(C)C)NC(=O)[C@@]23C(=O)N[C@@H](Cc4ccccc4)C2[C@H](C)[C@@]2(C)O[C@H]2C3/C=C/CC/C=C/CNC1=O (stereo not given in full) | 0.734 | -0.392 (inactive) | -0.0657 | -0.118 | 0.578 | 0.268 | -0.219 | 1.05 | 0.702 | 1.02 |
| O=C1C[C@@](C(=O)NC2CC2)(c2ccc([N+](=O)[O-])cc2)[C@@H](c2ccc(CO)cc2I)N1CC12CC3CC(CC(C3)C1)C2 | -0.344 | 0.381 (inactive) | 0.0538 | -0.19 | 0.473 | 1.64 | 2.12 | 1.12 | 0.224 | 1.1 |
| C=CCC(OC(C)=O)[C@@H]1[C@@H](N(Cc2cccc3ccccc23)C(=O)Cc2ccc(F)cc2)c2cc(OCCCO)ccc2N1C(=O)Cc1ccc2ccccc2c1 (stereo not given in full) | 0.0257 | -0.227 (inactive) | -0.0881 | -0.0194 | -0.117 | 0.293 | -0.27 | -0.146 | -0.214 | -1.5 |
| O=C1O[C@H](c2ccccc2)[C@H](c2ccccc2)N2[C@H]1[C@@H](C(=O)Nc1nc3ccccc3s1)[C@]1(C(=O)Nc3ccc(C#CC4(O)CCCCCC4)cc31)[C@H]2c1ccc(O)cc1 | 0.934 | 0.928 (inactive) | 0.116 | -0.0283 | 0.415 | 2.53 | 0.797 | 1.3 | 0.528 | 1.14 |
| CO[C@H]1COC(=O)CC=C[C@H](C)[C@@H](OC)COC(=O)CC=C[C@@H]1C | -0.683 | 0.142 (inactive) | -0.155 | -0.14 | -0.782 | -0.702 | -0.36 | -0.294 | 1.21 | -1.25 |
| C=CCc1cccc([C@@H]2[C@@H](C)CC[C@H]3C(=O)N4[C@H](c5cccc(CC=C)c5)[C@@H](C)CC[C@H]4C(=O)N23)c1 | 0.593 | 0.576 (inactive) | 0.0827 | -0.0304 | 0.244 | 0.564 | 0.035 | 0.55 | 0.977 | 1.03 |
| CCCC=C(CCC)[C@@H](NS(=O)(=O)c1cccc(C(F)(F)F)c1)c1ccc(C(=O)OC)cc1 | -0.0532 | 0.136 (inactive) | 1.7 | 1.06 | 0.169 | 0.455 | 0.134 | 0.601 | -1.35 | 0.804 |
| [N-]=[N+]=NCc1ccccc1C[C@]1(C(=O)N2CCCCC2)N=C(c2ccc(OCCCO)cc2)O[C@H]1c1ccccc1CN=[N+]=[N-] | 0.899 | 0.375 (inactive) | 0.268 | -0.0817 | 0.441 | 2.56 | 0.796 | 1.29 | -0.914 | 1.04 |
